A short description of test [1]: antimalarial activity against Dd2 strain (AID 2302;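 active = growth inhibition above 50% at the single 2 µM test dose, taken to imply half-maximal potency below 2 µM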;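 also: 0% = DMSO untreated growth and 100% = chloroquine plus artemisinin killed control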). The note with it: P. falciparum Dd2 in RBCs, LDH growth readout, 72 h; at 2 µM; active compounds read high.
Test [2] in a line: HepG2 cytotoxicity, primary screen, cytotoxicity control for P. falciparum antimalarial project, cell-based, ATP luminescence (AID 2303;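 active = inhibition above 50%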;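 also: 0% = DMSO wells and 100% = digitonin-killed cells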). The settings on record: HepG2 viability, 24-48 h, at 10 µM, active compounds read high.
Test [3] deals with L-lactate dehydrogenase (Plasmodium falciparum (isolate CDC / Honduras)) (UniProt Q27743). The test is described as follows: PfLDH activity inhibition – cell lysate, 3D7 strain, counter-screen for P. falciparum growth inhibition project (AID 2304).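 Also: 0% = vehicle and 100% = reference inhibitor.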 The settings on record: P. falciparum 3D7 crude extract, LDH APAD/NBT absorbance; at 2 µM; active compounds read high. (A counterscreen serves to expose hits that act by an unwanted route or on another target.)

Test [4] in a line: inhibition of 3D7 malaria parasite growth – strain 3D7 (AID 2306).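 Also: 0% = DMSO wells and 100% = chloroquine plus artemisinin control wells.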 The settings on record: P. falciparum 3D7 erythrocytic growth, LDH absorbance, 72 h; at 2 µM; active compounds read high.
Test [5] addresses Calcium-dependent protein kinase 1 (Plasmodium falciparum (isolate 3D7)) (UniProt P62344). The experiment in a line: PfCDPK1 kinase inhibitors, biochemical, TCAMS library (AID 1159585; cut-off not given, nearly all actives have IC50 up to about 0.98 µM;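 also: inhibitors leave more ATP so luminescence rises with inhibition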). The note with it: recombinant PfCDPK1, Kinase-Glo ATP depletion luminescence. Background: Kinase-Glo reads ATP consumption through a luciferase reaction.
The target of test [6] is Plasmodium falciparum protein kinase 6 (PK6, PF3D7_1337100) (UniProt Q8IDW1). The test is described as follows: PfPK6 kinase inhibitors, biochemical, TCAMS library (AID 1159586). The note with it: recombinant PfPK6, Kinase-Glo ATP depletion luminescence.
Test [7] has as its target Protein kinase 7 (PK7), Plasmodium falciparum 3D7 (PF3D7_0213400) (UniProt Q7YTF7). The test is described as follows: inhibition of Plasmodium PK7 catalytic activity – biochemical, TCAMS antimalarial set, Kinase-Glo luminescence (AID 1159587). The settings on record: recombinant PfPK7, Kinase-Glo ATP depletion luminescence.
In test [8] the target is Calcium-dependent protein kinase 4 (Plasmodium falciparum (isolate 3D7)) (UniProt Q8IBS5). The test is described as follows: PfCDPK4 kinase inhibitors, biochemical, TCAMS library (AID 1159588; cut-off not given, nearly all actives have IC50 up to about 0.91 µM). The settings on record: recombinant PfCDPK4, Kinase-Glo ATP depletion luminescence.

The structures appear in SMILES notation. Values without a mark were called inactive. For some of these results: Potency and affinity values are given separately. Active and inactive are the calls of the source. Unless noted, no rule for the calls is given here.

Sequence of Calcium-dependent protein kinase 4 (Plasmodium falciparum (isolate 3D7)) (Q8IBS5 whole entry, looked up): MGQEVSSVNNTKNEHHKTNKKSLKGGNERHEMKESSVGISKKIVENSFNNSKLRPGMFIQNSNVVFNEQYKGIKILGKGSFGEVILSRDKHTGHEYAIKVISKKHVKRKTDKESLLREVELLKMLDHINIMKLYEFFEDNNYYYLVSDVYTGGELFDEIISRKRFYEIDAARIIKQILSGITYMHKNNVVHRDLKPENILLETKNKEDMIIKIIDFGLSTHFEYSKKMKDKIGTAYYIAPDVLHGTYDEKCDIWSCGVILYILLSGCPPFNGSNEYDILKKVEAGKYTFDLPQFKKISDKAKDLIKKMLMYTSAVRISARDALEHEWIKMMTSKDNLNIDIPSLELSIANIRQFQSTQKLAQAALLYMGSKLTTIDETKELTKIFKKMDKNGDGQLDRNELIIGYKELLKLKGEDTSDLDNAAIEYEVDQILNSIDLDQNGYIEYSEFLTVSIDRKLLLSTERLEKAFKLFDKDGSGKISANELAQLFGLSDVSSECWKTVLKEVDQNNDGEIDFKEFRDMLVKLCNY
Sequence of L-lactate dehydrogenase (Plasmodium falciparum (isolate CDC / Honduras)) (Q27743 whole entry, looked up): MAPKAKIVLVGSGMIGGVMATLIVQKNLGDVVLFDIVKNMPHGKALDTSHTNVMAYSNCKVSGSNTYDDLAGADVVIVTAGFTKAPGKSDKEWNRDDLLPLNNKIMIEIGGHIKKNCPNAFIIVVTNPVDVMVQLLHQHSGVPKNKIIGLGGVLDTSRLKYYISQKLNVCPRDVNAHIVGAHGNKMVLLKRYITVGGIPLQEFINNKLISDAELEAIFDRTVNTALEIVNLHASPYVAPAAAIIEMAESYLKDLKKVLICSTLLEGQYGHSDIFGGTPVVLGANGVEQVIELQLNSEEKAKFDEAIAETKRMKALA
Sequence of Protein kinase 7 (PK7), Plasmodium falciparum 3D7 (PF3D7_0213400) (Q7YTF7 1-343): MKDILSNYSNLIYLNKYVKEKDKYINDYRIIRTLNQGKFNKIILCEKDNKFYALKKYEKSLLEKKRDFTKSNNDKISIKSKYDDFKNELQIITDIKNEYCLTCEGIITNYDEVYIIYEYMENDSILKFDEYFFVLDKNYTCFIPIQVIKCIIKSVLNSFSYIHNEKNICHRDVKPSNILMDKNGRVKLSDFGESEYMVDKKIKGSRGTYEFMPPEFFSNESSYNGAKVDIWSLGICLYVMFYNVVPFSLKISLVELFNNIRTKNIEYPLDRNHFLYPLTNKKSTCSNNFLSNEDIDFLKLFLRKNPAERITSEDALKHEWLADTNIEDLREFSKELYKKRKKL
Sequence of Calcium-dependent protein kinase 1 (Plasmodium falciparum (isolate 3D7)) (P62344 whole entry, looked up): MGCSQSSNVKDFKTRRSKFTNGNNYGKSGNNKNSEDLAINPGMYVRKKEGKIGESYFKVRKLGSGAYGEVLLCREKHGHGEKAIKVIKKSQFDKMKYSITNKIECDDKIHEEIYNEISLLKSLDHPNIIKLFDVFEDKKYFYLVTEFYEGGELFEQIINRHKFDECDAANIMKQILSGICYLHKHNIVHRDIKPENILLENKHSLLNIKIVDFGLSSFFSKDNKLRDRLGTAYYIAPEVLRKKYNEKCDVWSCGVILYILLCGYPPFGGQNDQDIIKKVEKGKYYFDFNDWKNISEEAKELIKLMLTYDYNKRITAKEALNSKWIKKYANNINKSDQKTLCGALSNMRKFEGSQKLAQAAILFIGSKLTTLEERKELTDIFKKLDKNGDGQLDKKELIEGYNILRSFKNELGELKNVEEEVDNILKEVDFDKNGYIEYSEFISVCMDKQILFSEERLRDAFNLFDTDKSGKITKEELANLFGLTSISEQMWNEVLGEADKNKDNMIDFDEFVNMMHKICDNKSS
Sequence of Plasmodium falciparum protein kinase 6 (PK6, PF3D7_1337100) (Q8IDW1 1-305): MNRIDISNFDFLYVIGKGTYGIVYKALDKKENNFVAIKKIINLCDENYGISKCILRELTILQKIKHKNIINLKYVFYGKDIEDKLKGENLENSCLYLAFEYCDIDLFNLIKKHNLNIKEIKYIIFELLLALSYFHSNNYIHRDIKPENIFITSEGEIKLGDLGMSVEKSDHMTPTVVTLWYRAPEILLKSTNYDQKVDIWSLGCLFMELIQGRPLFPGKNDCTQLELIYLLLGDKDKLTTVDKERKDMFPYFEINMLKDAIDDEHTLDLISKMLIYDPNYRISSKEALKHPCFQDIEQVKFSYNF

Consider `COc1ccc(-c2ccc(CN(C)C3CCC(NC(=O)c4cc5ccccc5[nH]4)CC3)cc2)cn1` (stereo not given), for which the growth inhibition is 2% in test [1] and 88% (active) in test [4]. For the same compound, the inhibition (usually the relative decrease from the control value, in per cent) in test [2] is 31%; in test [3] it was -1%. Further, the result in test [5], in test [6], in test [7] and in test [8] was inactive.
`CCCCc1ccc(-c2ccc(-c3c(C)[nH]c(C)c(Br)c3=O)cn2)cc1`: the growth inhibition was 96% (active) in test [1] and 98% (active) in test [4]. Also, the inhibition was -7% in test [2] and 1% in test [3]. The outcome in test [5], in test [6], in test [7] and in test [8] was inactive.
As to `O=C(Nc1ccc(Cl)cc1)Nc1ccc(OCC(O)CN2CCCCC2)cc1` (stereo not given), the growth inhibition in test [1] was 13%; in test [4], 83% (active). Moreover, the values for the inhibition in test [2] and in test [3] were 18% and -1%, respectively. The outcome in test [5], in test [6], in test [7] and in test [8] was inactive.
With `CCOc1ccc(C2CCN(CCN3CCC(NC(=O)c4ccc(-c5ccc(C(F)(F)F)cc5)cc4)CC3)CC2)c(OCC2CC2)c1`, the growth inhibition is 65% (active) in test [1] and 99% (active) in test [4]. The figures for the inhibition in test [2] and in test [3] were 13% and -9%, respectively. Moreover, the result in test [5], in test [6], in test [7] and in test [8] was inactive.
Consider `COc1ccc(C2=C(Nc3ccc4oc5ccccc5c4c3)c3ccccc3C2=O)cc1`, for which the growth inhibition is 92% (active) in test [1] and 93% (active) in test [4]. Also, the inhibition in test [2] was 9%; in test [3], 5%. Also, the result in test [5], in test [6], in test [7] and in test [8] was inactive.
For the compound `O=C(NCc1ccco1)c1ccc(S(=O)(=O)c2ccc(Cl)cc2)cc1`, the growth inhibition in test [1] was 95% (active); in test [4], 97% (active). Besides, the inhibition in test [2] is 6%; in test [3], -3%. In addition, the result in test [5], in test [6], in test [7] and in test [8] was inactive.
As to `O=C(O)C1Cc2c([nH]c3ccccc23)C(c2ccc(Cl)cc2Cl)N1` (stereo not given), the growth inhibition in test [1] is 100% (active); in test [4] it was 91% (active). Also, the inhibition in test [2] was 7%; in test [3] it was 0%. Further, the outcome in test [5], in test [6], in test [7] and in test [8] was inactive.
Turning to `Cc1nc(-c2nc(NCCc3c(C)noc3C)ncc2-c2ccsc2)sc1C`, the values for the growth inhibition in test [1] and in test [4] were 85% (active) and 87% (active), respectively. Besides, the inhibition in test [2] was 12%; in test [3] it was -2%. Also, the outcome in test [5], in test [6], in test [7] and in test [8] was inactive.
As to `Cc1ccc(F)c(OC2CCN(c3ccc(C(=O)NC4CC4)cn3)CC2)c1`, the growth inhibition was 72% (active) in test [1] and 92% (active) in test [4]. Also, the inhibition in test [2] was 10%; in test [3], -2%. Besides, the outcome in test [5], in test [6], in test [7] and in test [8] was inactive.
For the compound `CCOC(=O)CNCC(=O)c1ccc(OCc2ccccc2)cc1`, the growth inhibition in test [1] was 43%; in test [4], 95% (active). In addition, the inhibition is 4% in test [2] and -3% in test [3]. Also, the result in test [5], in test [6], in test [7] and in test [8] was inactive.
`Cc1c(CC(=O)N(C)C2CCN(CCCCCNC(=O)/C=C/c3ccc(Cl)c(Cl)c3)CC2)sc2ccc(Cl)cc12`: the growth inhibition in test [1] was 9%; in test [4], 95% (active). The inhibition in test [2] is 93% (active); in test [3], 3%. The outcome in test [5], in test [6], in test [7] and in test [8] was inactive.
For the compound `Cc1cc(NN=Cc2ccccc2Cl)c2ccc(F)cc2n1`, the growth inhibition in test [1] is 100% (active); in test [4], 101% (active). The results for the inhibition in test [2] and in test [3] were 6% and -4%, respectively. For the same compound, the outcome in test [5], in test [6], in test [7] and in test [8] was inactive.
`CCCCn1c(Sc2ccc(C#N)c([N+](=O)[O-])c2)nnc1-c1ccc(OC)cc1`: the growth inhibition in test [1] was 61% (active); in test [4] it was 93% (active). In addition, the results for the inhibition in test [2] and in test [3] were 12% and 0%, respectively. Further, the result in test [5], in test [6], in test [7] and in test [8] was inactive.
Regarding `CCC[C@@H]1CCN[C@H]([C@H](O)c2ccnc3ccc(OC)cc23)C1`, the growth inhibition in test [1] was 69% (active); in test [4] it was 99% (active). The values for the inhibition in test [2] and in test [3] were -3% and -1%, respectively. For the same compound, the outcome in test [5], in test [6], in test [7] and in test [8] was inactive.
As to `O=C(Cc1cccc(Cl)c1)Nc1cccc(-c2c[nH]c3nc(Nc4cccc(O)c4)ncc23)c1`, the growth inhibition in test [1] is 74% (active); in test [4], 100% (active). Besides, the inhibition was 23% in test [2] and 3% in test [3]. Also, the outcome in test [5], in test [6], in test [7] and in test [8] was inactive.
With `CCCCCCN1CCCN(Cc2ccc(C(=O)Nc3ccc(C(C)(C)C)cc3)cc2)CC1`, the growth inhibition in test [1] is 32%; in test [4], 100% (active). The inhibition in test [2] was 53% (active); in test [3] it was -3%. For the same compound, the outcome in test [5], in test [6], in test [7] and in test [8] was inactive.
For the compound `C[C@H](Cc1ccc(OCCCCCOc2ccc(C[C@@H](C)NC[C@H](O)c3cccc(Cl)c3)cc2)cc1)NC[C@H](O)c1cccc(Cl)c1`, the values for the growth inhibition in test [1] and in test [4] were 101% (active) and 99% (active), respectively. The inhibition in test [2] is 99% (active); in test [3] it was -1%. The result in test [5], in test [6], in test [7] and in test [8] was inactive.
Regarding `CN(C)CCCOc1ccc(CN2CC[C@H](NC(=O)c3ccc(Cl)c(Cl)c3)C2)c2ccccc12`, the growth inhibition is 97% (active) in test [1] and 101% (active) in test [4]. The inhibition in test [2] was 81% (active); in test [3] it was 0%. Further, the outcome in test [5], in test [6], in test [7] and in test [8] was inactive.
Consider `CC(C)Sc1nc2c(c(=O)n1CCc1ccccc1)C1(CCCC1)Cc1ccccc1-2`, for which the growth inhibition in test [1] was 88% (active); in test [4], 102% (active). Further, the inhibition was -3% in test [2] and -4% in test [3]. Moreover, the outcome in test [5], in test [6], in test [7] and in test [8] was inactive.
On to `CCNc1cc(CC)nc(Nc2ccc(C)cc2)n1`, for which the growth inhibition is 24% in test [1] and 100% (active) in test [4]. Besides, the values for the inhibition in test [2] and in test [3] were 22% and -1%, respectively. The result in test [5], in test [6], in test [7] and in test [8] was inactive.
